Measurements published in PubChem BioAssay AID1347165 (National Center for Advancing Translational Sciences (NCATS), 2019).
The campaign covered roughly 220,000 compounds. About 5,700 (2.6%) were called active. Another 18% or so got no clear call; they are omitted. For the sample, actives were picked, then their nearest neighbours and some compounds at random. A number with no mark means an inactive call. Calls follow the shape of the dose curve; as a rule, active = well fitted inhibition curve with a large enough effect; inconclusive = small, poorly fitted or top-dose-only effect; inactive = no such curve, though single readings can be large or run the other way.

Biological target: Lysine-specific demethylase 5B (Homo sapiens) (UniProt Q9UGL1)
Sequence (Q9UGL1 whole entry, looked up): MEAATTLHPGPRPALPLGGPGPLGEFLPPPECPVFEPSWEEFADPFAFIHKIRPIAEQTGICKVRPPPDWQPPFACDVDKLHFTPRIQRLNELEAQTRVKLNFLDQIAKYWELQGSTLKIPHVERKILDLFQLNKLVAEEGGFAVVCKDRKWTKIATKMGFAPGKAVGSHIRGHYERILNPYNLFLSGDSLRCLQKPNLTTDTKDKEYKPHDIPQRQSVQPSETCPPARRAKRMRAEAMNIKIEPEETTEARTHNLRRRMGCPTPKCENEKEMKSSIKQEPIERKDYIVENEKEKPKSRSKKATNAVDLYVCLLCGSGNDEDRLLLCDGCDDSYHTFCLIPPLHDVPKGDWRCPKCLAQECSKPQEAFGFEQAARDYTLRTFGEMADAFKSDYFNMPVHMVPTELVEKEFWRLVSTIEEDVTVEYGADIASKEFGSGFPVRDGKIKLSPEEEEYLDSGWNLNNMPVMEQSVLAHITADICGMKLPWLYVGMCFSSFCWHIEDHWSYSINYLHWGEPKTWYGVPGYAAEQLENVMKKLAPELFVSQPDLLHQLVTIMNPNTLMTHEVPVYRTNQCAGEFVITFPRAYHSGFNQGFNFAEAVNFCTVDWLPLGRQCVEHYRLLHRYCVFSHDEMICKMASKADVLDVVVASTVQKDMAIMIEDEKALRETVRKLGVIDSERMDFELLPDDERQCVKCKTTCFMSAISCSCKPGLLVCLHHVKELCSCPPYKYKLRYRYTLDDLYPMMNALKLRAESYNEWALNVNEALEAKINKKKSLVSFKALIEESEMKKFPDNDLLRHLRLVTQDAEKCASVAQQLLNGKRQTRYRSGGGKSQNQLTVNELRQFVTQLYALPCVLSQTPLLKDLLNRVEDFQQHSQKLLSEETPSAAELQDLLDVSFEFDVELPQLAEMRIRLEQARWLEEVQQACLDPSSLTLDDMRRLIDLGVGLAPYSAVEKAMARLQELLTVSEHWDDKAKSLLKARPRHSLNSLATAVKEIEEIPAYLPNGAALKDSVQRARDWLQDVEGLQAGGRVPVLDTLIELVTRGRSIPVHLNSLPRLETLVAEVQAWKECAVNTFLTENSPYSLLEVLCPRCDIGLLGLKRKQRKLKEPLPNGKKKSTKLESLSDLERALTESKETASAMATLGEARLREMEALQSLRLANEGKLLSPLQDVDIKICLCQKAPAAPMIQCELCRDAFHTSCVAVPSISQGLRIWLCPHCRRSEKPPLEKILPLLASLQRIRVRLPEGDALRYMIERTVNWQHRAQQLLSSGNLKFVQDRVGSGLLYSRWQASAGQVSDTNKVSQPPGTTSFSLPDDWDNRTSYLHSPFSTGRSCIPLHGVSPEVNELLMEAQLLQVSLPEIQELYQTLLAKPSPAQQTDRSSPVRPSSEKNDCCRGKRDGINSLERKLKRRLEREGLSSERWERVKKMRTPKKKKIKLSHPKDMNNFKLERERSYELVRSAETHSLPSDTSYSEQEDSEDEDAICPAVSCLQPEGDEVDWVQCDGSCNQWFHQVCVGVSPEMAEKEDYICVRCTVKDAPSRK
Assay: Primary screen for KDM5B Histone Demethylases FDH-coupled qHTS; also: nearly all actives have a fitted effect of over 70% in size; as to activity change, negative = inhibition: 0% is about no effect
Conditions: FDH-coupled NADH fluorescence (FDH is formaldehyde dehydrogenase); series mostly up to 57.7 µM; activity change, negative = inhibition: at the top concentration
Outline: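 Inhibition is measured as reduced NADH fluorescence generation from FDH coupling to formaldehyde release. Truncated KDM5BΔAP at 200 nM final acts on H3K4me3 peptide (12.5 µM in substrate mix) in pH 7.5 HEPES buffer with Tween-20, 30 min, room temperature.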
Potency is read from the fitted curve at half-maximal effect.

SMILES | activity change, negative = inhibition | Potency
CCCCN(CCCC)c1nc2ccccc2nc1C(C#N)C(=O)OC(C)C (stereo unspecified) | -8.23% | –
CCOC(=O)CN1C(=O)C2(CC(=O)Nc3[nH]ncc32)c2ccccc21 (stereo unspecified) | 5% | –
Cc1ccc(Nc2cc(C)nc3c(C)c(C)cc([N+](=O)[O-])c23)c(C)c1 | -12.7% | –
CCCS(=O)(=O)N1CCC2(CC1)C(OC)C(=O)N2CC1CC1 (stereo unspecified) | 23.4% | –
Cc1ccc(NC(=O)Nc2ccc3nc(N4CCOCC4)cc(C)c3c2)cc1 | -9.19% | –
COC(=O)c1ccc(COc2c(Cl)cccc2Cl)cc1 | 16.2% | –
Oc1c(C=Nc2ccc(F)c(Cl)c2)ccc2ccccc12 | 11.3% | –
Cc1oc(-c2cccs2)nc1CC(=O)N1CCCC1c1ccccc1 (stereo unspecified) | 724% | –
COc1ccc(C(=O)N2CCc3nc(C(C)C)nc(-c4ccc(Cl)cc4)c3CC2)cc1 | -3.56% [at 115 µM] | –
Fc1ccc(Cc2nc3nccc(-c4cc5ccccc5o4)n3n2)cc1 | -345% | –
Cc1sc(NCCC(C)C)nc1-c1ccc(NS(C)(=O)=O)cc1 | -7.19% | –
CCCS(=O)(=O)N1Cc2c(ncn2Cc2ccc(Cl)cc2)C[C@H]1C(=O)OC | -11.5% [at 86.2 µM] | –
OCCCSc1nnc(-c2c[nH]c3ccccc23)n1C1CC1 | -11.7% | –
COc1cccc(NC(=O)Nc2cc(-c3nc4ccccc4o3)ccc2OC)c1 | -15% | –
COCc1nc(C2CCCN(C(=O)CCC3CCCC3)C2)no1 (stereo unspecified) | -7.38% | –
C=CCNC(=O)C[C@@H]1CCN(C(=O)c2cccnc2)C[C@@H]1CC | 26% [at 86.2 µM] | –
CC#CC(=O)N1CCCC(C(=O)Nc2cccc(-c3cccc(C)c3)c2)C1 (stereo unspecified) | 7.67% | –
Cc1nn(-c2ccc(C(C)(C)C)cc2)c(C)c1[C@@H]1C=C[C@@H](NC(=O)c2ccco2)C1 | – | 31.6 µM (active)
CN(Cc1ccc(F)cc1)C(=O)NCc1ccccn1 | 21.6% | –
COc1ccc2c(=O)c(Oc3cccc(C)c3)c(C(F)(F)F)oc2c1 | -8.82% | –
O=C(NCCc1noc(-c2ccccc2)n1)C1CC1 | 24% | –
CCn1cnnc1CC1CCN(C(=O)C2CCN(Cc3nc(-c4cccc(C)c4)oc3C)CC2)CC1 | -9.74% | –

SMILES | activity change, negative = inhibition | Potency
CCc1nc2ccc(C(=O)NCCCN(CC)CC)cc2nc1CC | -4.96% | –
CCCCN1C(=O)NC(c2ccc(OC)cc2)C2=C1COC2=O (stereo unspecified) | 1.95% | –
COc1ccccc1C(=O)N1CCN(c2cc(C(F)(F)F)ncn2)CC1 | -12.6% | –
Nc1nc2c(s1)C(c1ccccc1)CC(=O)N2 (stereo unspecified) | – | 28.2 µM (active)
O=C1COc2ccc(Nc3ccccc3F)nc2CN1Cc1ccccc1F | – | 35.5 µM (active)
O=C1c2cnc(-c3ccc(Cl)cc3)nc2OCCN1Cc1ccccc1 | -17.4% [at 86.2 µM] | –
OC(c1nc2ccc(F)cc2[nH]1)C(O)c1nc2ccc(F)cc2[nH]1 (stereo unspecified) | 22.8% | –
COc1ccc(Nc2cc(Cl)ccc2C(=O)O)cn1 | -24.1% | –
O=C(N[C@@H]1CN(c2ccncn2)C[C@H]1CO)C1CCCC1 | 12% | –
Cc1c(C)[n+](=O)c2ccccc2n1[O-] | -2.24% | –
O=C(CSc1nc2ccccc2s1)Nc1ccc2c(c1)CCC2 | 23.2% | –
CC(Sc1ccc2c(c1)OCCCO2)C(=O)O (stereo unspecified) | -13.6% | –
Cc1ccc(CCC(=O)NCc2cccnc2)cc1 | 15.1% | –
Cc1ccccc1-c1cc(C(=O)NCCN2CCNC2=O)c2c(c1)N(C)CCO2 | – | 39.8 µM (active)
Cc1cn2nc(C(=O)Nc3ccc(F)cc3F)cc2c(N(C)Cc2ccccc2)n1 | -3600% | –
Cc1cc(C)cc(-c2nnc(SCC(=O)N3CCCC(C)C3)o2)c1 (stereo unspecified) | 17% | –
COC(=O)[C@H](Cc1ccc(OC)cc1)NC(=O)[C@@H]1CN(C(=O)c2cccc(F)c2)CCN1C(=O)c1cccc(F)c1 | 26.6% | –
O=C(O)CCC(=O)NC1CC2(CCN(C(=O)c3ccccc3)CC2)c2ccccc21 (stereo unspecified) | 9.24% [at 115 µM] | –
COc1ccc2nc(C)c(C(=O)N(C)CC3COc4ccccc4O3)cc2c1 (stereo unspecified) | -8.89% | –
COc1ccc(CNC(=O)COC(=O)C(CCSC)N2C(=O)c3ccccc3C2=O)cc1 (stereo unspecified) | -3.03% | –
Cc1ccc(-c2noc(Cn3cnc(C#N)n3)n2)cc1 | 7.52% | –
COc1cc(F)ccc1-c1ccc(COc2ccc3c(cnn3CCC(=O)O)c2)cc1 | -20.4% [at 86.2 µM] | –

SMILES | activity change, negative = inhibition | Potency
COc1ccc(OCC2(C)COc3ccc(C(=O)Nc4cccnc4)cc3N2)cc1 (stereo unspecified) | – | 31.6 µM (active)
O=C1Nc2cnccc2C2(CCN(C(=O)c3ccccc3F)C2)O1 (stereo unspecified) | – | 31.6 µM (active)
COc1ccc(CN2CC(Oc3ccc(F)c(F)c3)C2)cc1 | -0.531% [at 149 µM] | –
CC1(C)CC(=O)C2=C(C1)Nc1nc(N)[nH]c(=O)c1C2c1ccc2c(c1)OCO2 (stereo unspecified) | 13.2% | –
Cc1ccccc1-c1ccc(C(=O)NCCCn2ccnc2C(C)C)cn1 | -17.6% | –
Cc1cccc2nnc(N3CCN(C(=O)c4ccc(F)c(F)c4)CC3)n12 | – | 28.2 µM (active)
CCN(CC)Cc1ccc(CNC(=O)C2CCN(c3nc4ccccc4o3)CC2)cc1 | -10.5% | –
CCc1ccc(CN(C)C(=O)c2ccc3oc(-c4cccc(F)c4)nc3c2)nc1 | – | 28.2 µM (active)
O=C(NCC1CC1)c1nc2c(o1)CCN(Cc1cccc(F)c1F)CC2 | -26.9% [at 86.2 µM] | –
COc1cccc(NC(=O)Cn2c(=O)cc(C)c3c(C)nn(-c4cccc(F)c4)c32)c1 | 10.7% | –
CC(=O)N1CCN(c2cc(-c3noc([C@@H]4CCCN4Cc4ccccc4)n3)ccn2)CC1 | – | 35.5 µM (active)
CCn1c(=O)c2ccnn2c2ccc(C(=O)NC3CCCCC3)cc21 | – | 25.1 µM (active)
Cc1cnc(C)c(N2CCN(C(=O)[C@H]3CC[C@@H](N)C3)CC2)n1 | – | 22.4 µM (active)
O=C(c1ccc(-c2ccc(N3CCCCC3)nc2)cc1)N1CCOCC1 | – | 28.2 µM (active)
CCc1c(C)sc(NC(=O)c2cccc(Br)c2)c1C#N | -22.5% | –
Cc1ccc(-n2c(SC(C)C(=O)c3ccc(F)c(F)c3)nnc2N2CCOCC2)cc1 (stereo unspecified) | 16.4% | –
COc1ccc(C(=O)N2CCCC3(C2)C(=NC2CCCC2)NC(=O)N3c2cc(F)cc(F)c2)cc1 (stereo unspecified) | 4.12% [at 115 µM] | –
O=C(CCc1ncc(-c2ccc(F)cc2)o1)NC1CCN(Cc2ccccc2)C1 (stereo unspecified) | -1.38% | –
N#Cc1cccc(NC(=O)CSc2ccccc2C(=O)Nc2ccc3c(c2)OCCCO3)c1 | -0.157% | –
COc1ccc(CN2CCc3nc(C(=O)N4CCOCC4)oc3CC2)cc1OC | 4.99% [at 86.2 µM] | –
CN(C)C[C@@H]1CN(Cc2ccccn2)C[C@H]1NC(=O)c1ccc2cc[nH]c2c1 | – | 28.2 µM (active)
Cc1cccc(NC(=O)Nc2ccc(OCc3ccccc3)cc2)n1 | 30.5% | –

SMILES | activity change, negative = inhibition | Potency
CC(=O)N1CCN(C(=O)c2ccc3c(ccn3C)c2)CC1 | -2.69% | –
O=C(c1cccnc1)N1CCN(c2cc(-c3ccccc3)[nH]n2)CC1 | 11.3% | –
O=C(Nc1ccc(-c2nnc3n2CCCC3)cc1)c1ccccn1 | -16.1% | –
O=[S+]([O-])(Nc1ccccc1)c1ccc2c(c1)OCCN(Cc1cccs1)C2 | -9.43% [at 86.2 µM] | –
O=C(CSc1ncnc2sccc12)c1ccc2c(c1)OCCCO2 | 3.77% | –
O=C(CS(=O)(=O)Cc1coc(-c2ccc(F)cc2)n1)NC1CCCCCC1 | 3.85% | –
Cc1ccc(N2CCC(NC(=O)c3ccc4[nH]ccc4c3)C2=O)cc1C (stereo unspecified) | – | 31.6 µM (active)
O=C(NCC(=O)N1CCCC(C(F)(F)F)C1)c1ccccc1F (stereo unspecified) | 9.21% | –
Cc1noc(C)c1COc1ccc(C(=O)NCCOc2ccccc2)cc1 | 22.7% | –
CCC(=O)Nc1cc(C(=O)NCc2ccc(N3CCOCC3)cc2)c2ccc(C)nc2c1 | – | 14.1 µM (active)
COc1ccc(-c2c3c(=O)n(C)c(=O)n(C)c3c3n2C(C)(C)COC3c2cccc(OC)c2)cc1 (stereo unspecified) | 9.3% | –
COCCN1CCOc2nc(-c3cccc(C)c3)ncc2C1=O | -21.3% [at 86.2 µM] | –
O=C(CCc1ncc(-c2ccc(F)cc2F)o1)Nc1ccccc1 | 6.26% | –
CC(C)(C)c1cc(NC(=O)Nc2cc(Cl)cc(Cl)c2)no1 | 6.25% | –
CN(C(=O)Cn1c(=O)n(C)c(=O)c2sccc21)c1ccccc1 | -13.8% | –
CN(C)[C@@H]1CN(C(=O)c2cccn2C)CC[C@@H]1CO | 12.6% | –
O=C(C1NCCc2[nH]cnc21)N1CCc2nnc(-c3ccccc3)n2CC1 (stereo unspecified) | -24.4% | –
Cn1cccc1CN1CCn2c(nn(-c3cccc(Cl)c3)c2=O)C1 | – | 63.1 µM (active)
O=C(NCc1cccnc1)c1nc(-c2ccc(Cl)nc2)c2cnccn12 | – | 63.1 µM (active)
O=C1NCc2ccccc2CC12CCCN(Cc1ccc(F)c(Cl)c1)C2 (stereo unspecified) | 19% [at 115 µM] | –
O=C(Nc1cccnc1)c1ccc2c(c1)OCCN(Cc1ncccn1)C2 | 7.08% [at 86.2 µM] | –
COCC(=O)N1CCN(C2CCN(CCc3ccccc3)C2=O)CC1 (stereo unspecified) | -20.4% | –

SMILES | activity change, negative = inhibition | Potency
CC(O)CNC(=O)c1ccc(-c2ncc3cnc(C4=CCOCC4)cn23)cc1 (stereo unspecified) | – | 35.5 µM (active)
Cn1cc(CN2C[C@@H](CO)[C@H](C(=O)NC3CC3)C2)cn1 | -2.64% | –
O=C(c1cc2cccnn2n1)N1CCOCC1 | – | 31.6 µM (active)
O=C(CN1N=C(c2ccccc2F)c2cc(Cl)ccc2S1(=O)=O)Nc1cc(F)ccc1F | 1.12% | –
COCCNC(=O)Cc1c[nH]c2ncc(-c3cccnc3OC)cc12 | – | 31.6 µM (active)
COCCOCC(=O)N1CCC2(CC1)c1[nH]c3ccc(OC)cc3c1CCN2C | – | 28.2 µM (active)
CC1(C(=O)NCC2CCCO2)CCCc2cnc(Nc3ccccc3)nc21 (stereo unspecified) | -3.33% [at 86.2 µM] | –
CCc1noc(-c2ccn3c(CNC(=O)c4ccco4)nnc3c2)n1 | – | 28.2 µM (active)
O=C(NC1CCCCC1)c1ccc(Cn2c(SCc3ccccc3)nc3cccnc32)cc1 | -21.5% | –
CNC(=O)CCN(C)c1nccc(-c2ccc(C)nc2C)n1 | – | 25.1 µM (active)
CSc1ccc(CNC(=O)c2cc3c(N4CCCC4)nc(C)cn3n2)cc1 | – | 28.2 µM (active)
O=C(/C=C/c1ccc(-c2cc(Cl)ccc2Cl)o1)c1ccc(F)cc1 | -4.81% | –
COc1ccc(C(=O)N[C@H](C(=O)NCc2ccccc2)C(C)C)cc1 | 10% | –
COCC1CN(C(C)=O)CC12CCN(C(=O)NCc1cccc(OC)c1)CC2 (stereo unspecified) | -16.7% | –
COc1nccnc1NC1CCN(C(=O)NCc2ccccc2)CC1 | – | 28.2 µM (active)
O=C(Cn1cnc2c(Cl)cc(Cl)cc2c1=O)N(C1CCCC1)C1CCS(=O)(=O)C1 (stereo unspecified) | 11.5% | –
CN(CCOc1ccccc1Cl)C(=O)c1cc2ccccc2oc1=O | 5.68% | –
COc1ccc(NC(=O)c2cc3c(N(C)Cc4ccccc4)nc(C)cn3n2)cc1F | – | 17.8 µM (active)
